The results in this text go back to PubChem BioAssay (EPA / NIEHS).

One may read the AC50 as the midpoint of the concentration-response curve, whichever way the signal moves.

Experiment [1] concerns the target human Tyrosine Protein Kinase Receptor Tie-2 (Tie2), TEK (gene 7010) (UniProt Q02763). In words: NVS_ENZ_hTie2: NovaScreen (NVS) Enzymatic Assay for human Tyrosine Protein Kinase Receptor Tie-2 (Tie2) (AID 2283225). How it is done: (§1) NVS_ENZ_hTie2 is a biochemical, single-readout assay that uses extracted gene-proteins in a cell-free assay. Measurements were taken 1 hour after chemical dosing in a 384-well plate.NVS_ENZ_hTie2 is one of one assay component(s) measured or calculated from the NVS_ENZ_hTie2 assay. It is designed to make measurements of enzyme activity, a form of enzyme reporter, as detected with fluorescence intensity signals by Fluorescence and electrophoretic mobility shift technology.Data from the assay component NVS_ENZ_hTie2 was analyzed into 1 assay endpoint. This assay endpoint, NVS_ENZ_hTie2, was analyzed in the positive analysis fitting direction relative to DMSO as the negative control and baseline of activity. Using a type of enzyme reporter, loss-of-signal activity can be used to understand changes in the enzymatic activity as they relate to the gene TEK. Furthermore, this assay endpoint can be referred to as a primary readout, because this assay has produced multiple assay endpoints where this one serves a enzymatic activity function. To generalize the intended target to other relatable targets, this assay endpoint is annotated to the kinase intended target family, where the subfamily is receptor tyrosine kinase.
(§2) Binding assays used specific radioligands (tritiated, iodinated) with non-radioactive competitive displacement ligands in agonist or antagonist protocols (as indicated) and various reference compounds and inhibitors to titrate specific binding to receptors and transporters. Most enzyme assays (CYPs, kinases, phosphatases, proteases, HDACs) used recombinant protein and specific substrates (fluorescence mostly, some colorimetric and radioactive) and inhibitors, followed by a biochemical separation of substrate and product. All assays for the biochemical HTS were initially run in duplicate at a single concentration (10 uM for CYP450 assays and 25 uM for all others). Assay-chemical combinations meeting a pre-defined threshold (e.g., 30% inhibition and other criteria defined below) were then run in singleton concentration-response format with maximum concentration of 20 uM for CYPs and 50 uM for all others. Each assay was run with positive and negative controls, and concurrent controls on every plate. The follow-up (secondary) screen tested active chemical-pairs in concentration series, as well as a few additional assays not tested in the primary screen, some selected negative inactives, and several cases re-run in the concentration series for confirmatory purposes.

Experiment [2] concerns the target rabbit Imidazoline 2 Central (I2C), CKB (gene 100009085) (UniProt P00567). Kind of experiment: NVS_ENZ_rabI2C: NovaScreen (NVS) Enzymatic Assay for rabbit Imidazoline 2 Central (I2C) (AID 2283228). A digest of the protocol:
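Rabbit brain membranes, cell-free; readout by filter-based scintillation counting 1.5 hours after dosing, loss of signal vs DMSO. Initial duplicate test at 25 uM, then concentration-response with 50 uM top concentration.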

The target of experiment [3] is rat Adenylate Cyclase, Forskolin Stimulated, Adcy5 (gene 64532) (UniProt Q04400). Kind of experiment: NVS_ENZ_rACFSKBinding: NovaScreen (NVS) Enzymatic Assay for rat Adenylate Cyclase, Forskolin Stimulated (AID 2283232). A digest of the protocol:
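Chemicals were first tested at 25 uM in duplicate, then hits run as concentration series with top concentration 50 uM. Enzyme source was rat forebrain membranes; radiometric filter read-out after 1 h, referenced to DMSO.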

Experiment [4] addresses rat Acetylcholinesterase (AChE), Ache (gene 83817) (UniProt P37136). Kind of experiment: NVS_ENZ_rAChE: NovaScreen (NVS) Enzymatic Assay for rat Acetylcholinesterase (AChE) (AID 2283233). The essentials: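 Compounds first screened at 25 uM in duplicate, then those passing threshold tested in concentration series up to 50 uM, against AChE from rat brain membranes. Enzyme activity read by absorbance at 0.33 h; inhibition scored versus DMSO.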

Experiment [5] concerns the target human Tropomyosin Receptor Kinase A (TRKA), NTRK1 (gene 4914) (UniProt P04629). In words: NVS_ENZ_hTrkA: NovaScreen (NVS) Enzymatic Assay for human Tropomyosin Receptor Kinase A (TRKA) (AID 2283224). A digest of the protocol: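 Compounds were screened at 25 uM in duplicate, then concentration series to a 50 uM top for those meeting threshold (e.g. 30% inhibition). Enzyme was recombinant human TrkA, incubated 1 h. Product formation was quantified by fluorescence after mobility-shift separation.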

Experiment [6] concerns the target human Vascular Endothelial Growth Factor Receptor 2 (VEGFR2), KDR (gene 3791) (UniProt P35968). In words: NVS_ENZ_hVEGFR2: NovaScreen (NVS) Enzymatic Assay for human Vascular Endothelial Growth Factor Receptor 2 (VEGFR2) (AID 2283230). How it is done:
as §1, with “NVS_ENZ_hVEGFR2” for “NVS_ENZ_hTie2”, “plate.NVS_ENZ_hVEGFR2” for “plate.NVS_ENZ_hTie2”, “NVS_ENZ_hVEGFR2,” for “NVS_ENZ_hTie2,”, “KDR.” for “TEK.”, “kinase. […]” for “kinase.”

The target in experiment [7] is sheep Cyclooxygenase-2 (Cox2), PTGS2 (gene 443460) (UniProt P79208). In words: NVS_ENZ_oCOX2: NovaScreen (NVS) Enzymatic Assay for sheep Cyclooxygenase-2 (Cox2) (AID 2283231). The procedure: NVS_ENZ_oCOX2 is a biochemical, single-readout assay that uses extracted gene-proteins from Ovine placenta in a tissue-based cell-free assay. Measurements were taken 0.66 hour after chemical dosing in a 96-well plate.NVS_ENZ_oCOX2 is one of one assay component(s) measured or calculated from the NVS_ENZ_oCOX2 assay. It is designed to make measurements of enzyme activity, a form of enzyme reporter, as detected with absorbance signals by Colorimetric technology.Data from the assay component NVS_ENZ_oCOX2 was analyzed into 1 assay endpoint. This assay endpoint, NVS_ENZ_oCOX2, was analyzed in the positive analysis fitting direction relative to DMSO as the negative control and baseline of activity. Using a type of enzyme reporter, loss-of-signal activity can be used to understand changes in the enzymatic activity as they relate to the gene PTGS2. Furthermore, this assay endpoint can be referred to as a primary readout, because this assay has produced multiple assay endpoints where this one serves a enzymatic activity function. To generalize the intended target to other relatable targets, this assay endpoint is annotated to the oxidoreductase intended target family, where the subfamily is cyclooxygenase.
sheep Cyclooxygenase-2 (Cox2), PTGS2 (gene 443460), sequence (P79208 whole entry, looked up): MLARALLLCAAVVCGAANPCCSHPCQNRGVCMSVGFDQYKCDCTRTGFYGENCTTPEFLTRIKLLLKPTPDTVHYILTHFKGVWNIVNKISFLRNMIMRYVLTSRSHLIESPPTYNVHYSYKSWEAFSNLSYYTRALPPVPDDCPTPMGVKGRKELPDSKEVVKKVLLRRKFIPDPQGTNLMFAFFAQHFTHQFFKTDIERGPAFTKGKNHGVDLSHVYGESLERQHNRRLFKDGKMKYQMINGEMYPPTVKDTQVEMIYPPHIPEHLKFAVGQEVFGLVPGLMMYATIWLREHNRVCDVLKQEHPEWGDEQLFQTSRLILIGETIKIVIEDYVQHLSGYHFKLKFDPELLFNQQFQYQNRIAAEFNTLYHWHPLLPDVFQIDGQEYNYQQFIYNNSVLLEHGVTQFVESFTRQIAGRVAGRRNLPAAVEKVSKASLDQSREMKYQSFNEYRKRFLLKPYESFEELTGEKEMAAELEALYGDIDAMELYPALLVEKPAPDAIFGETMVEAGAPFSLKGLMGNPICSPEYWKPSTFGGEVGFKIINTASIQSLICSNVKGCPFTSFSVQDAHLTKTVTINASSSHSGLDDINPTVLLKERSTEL
as §2

Experiment [8] addresses human Vascular Endothelial Growth Factor Receptor 3 (VEGFR3), FLT4 (gene 2324) (UniProt P35916). Kind of experiment: NVS_ENZ_hVEGFR3: NovaScreen (NVS) Enzymatic Assay for human Vascular Endothelial Growth Factor Receptor 3 (VEGFR3) (AID 2283229). The procedure: as §1, with “NVS_ENZ_hVEGFR3” for “NVS_ENZ_hTie2”, “96-well plate.NVS_ENZ_hVEGFR3” for “384-well plate.NVS_ENZ_hTie2”, “NVS_ENZ_hVEGFR3,” for “NVS_ENZ_hTie2,”, “FLT4.” for “TEK.”, “kinase. […]” for “kinase.”

Experiment [9] addresses rat Catechol-O-Methyl Transferase (COMT), Comt (gene 24267) (UniProt P22734). Kind of experiment: NVS_ENZ_rCOMT: NovaScreen (NVS) Enzymatic Assay for rat Catechol-O-Methyl Transferase (COMT) (AID 2283235). A digest of the protocol: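 Rat dorsal striatum extract served as COMT source; product quantified by HPLC/spectrophotometry, read at 0 h after dosing. Primary single-concentration screen at 25 uM, followed by concentration series to a 50 uM maximum.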

Experiment [10] has as its target human Vascular Endothelial Growth Factor Receptor 1 (VEGFR1), FLT1 (gene 2321) (UniProt P17948). Kind of experiment: NVS_ENZ_hVEGFR1: NovaScreen (NVS) Enzymatic Assay for human Vascular Endothelial Growth Factor Receptor 1 (VEGFR1) (AID 2283226). How it is done: as §1, with “NVS_ENZ_hVEGFR1” for “NVS_ENZ_hTie2”, “plate.NVS_ENZ_hVEGFR1” for “plate.NVS_ENZ_hTie2”, “NVS_ENZ_hVEGFR1,” for “NVS_ENZ_hTie2,”, “FLT1.” for “TEK.”, “kinase. […]” for “kinase.”

SMILES strings stand for the structures. Several values for one entry are separate records, joined by “and”; a condition that tells them apart may be missing. Equal entries are not always repeated. Records with an inconclusive call do not appear. Activity calls are given as the source filed them. The calls were made as follows: active = hit-call score of the fitted dose curve at least 0.9, where 1 is the maximum; inconclusive = response in the unintended direction; inactive = score below 0.9.

rat Acetylcholinesterase (AChE), Ache (gene 83817), sequence (P37136 whole entry, looked up): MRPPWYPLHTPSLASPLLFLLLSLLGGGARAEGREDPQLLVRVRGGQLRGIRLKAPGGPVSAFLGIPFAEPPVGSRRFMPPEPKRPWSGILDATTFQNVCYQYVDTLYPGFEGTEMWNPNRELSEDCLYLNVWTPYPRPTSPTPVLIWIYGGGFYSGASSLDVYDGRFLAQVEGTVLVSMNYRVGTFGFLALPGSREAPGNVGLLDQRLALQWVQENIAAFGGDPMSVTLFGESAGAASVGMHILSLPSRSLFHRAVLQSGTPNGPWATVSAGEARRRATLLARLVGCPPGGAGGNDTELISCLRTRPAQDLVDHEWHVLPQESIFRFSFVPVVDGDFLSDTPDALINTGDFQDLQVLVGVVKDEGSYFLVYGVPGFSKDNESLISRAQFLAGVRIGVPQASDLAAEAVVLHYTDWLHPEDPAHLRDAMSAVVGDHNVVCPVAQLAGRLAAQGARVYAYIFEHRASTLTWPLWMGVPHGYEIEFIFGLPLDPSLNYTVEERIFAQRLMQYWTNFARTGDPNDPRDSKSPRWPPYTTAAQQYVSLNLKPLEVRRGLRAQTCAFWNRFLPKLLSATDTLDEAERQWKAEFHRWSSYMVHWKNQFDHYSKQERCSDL
human Tropomyosin Receptor Kinase A (TRKA), NTRK1 (gene 4914), sequence (P04629 whole entry, looked up): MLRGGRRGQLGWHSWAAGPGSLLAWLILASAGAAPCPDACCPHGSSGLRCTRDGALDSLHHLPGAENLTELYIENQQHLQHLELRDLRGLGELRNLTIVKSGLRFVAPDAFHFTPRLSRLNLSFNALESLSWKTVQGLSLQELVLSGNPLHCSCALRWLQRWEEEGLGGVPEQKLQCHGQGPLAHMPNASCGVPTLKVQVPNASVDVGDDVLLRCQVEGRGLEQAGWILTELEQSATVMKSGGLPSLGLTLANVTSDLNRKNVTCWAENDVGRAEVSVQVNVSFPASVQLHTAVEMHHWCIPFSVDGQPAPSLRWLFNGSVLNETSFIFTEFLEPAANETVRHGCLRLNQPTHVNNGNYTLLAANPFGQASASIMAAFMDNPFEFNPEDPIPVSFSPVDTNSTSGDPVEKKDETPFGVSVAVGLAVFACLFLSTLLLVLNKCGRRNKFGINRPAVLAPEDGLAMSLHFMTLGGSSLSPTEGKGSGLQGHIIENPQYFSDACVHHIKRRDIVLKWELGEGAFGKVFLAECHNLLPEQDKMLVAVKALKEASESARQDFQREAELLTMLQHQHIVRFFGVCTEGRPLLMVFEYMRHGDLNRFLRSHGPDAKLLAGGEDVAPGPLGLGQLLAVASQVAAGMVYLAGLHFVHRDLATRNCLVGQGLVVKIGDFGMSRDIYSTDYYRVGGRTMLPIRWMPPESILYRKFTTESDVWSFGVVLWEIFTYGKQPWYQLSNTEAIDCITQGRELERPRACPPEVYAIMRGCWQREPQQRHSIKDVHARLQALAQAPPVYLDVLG
rat Adenylate Cyclase, Forskolin Stimulated, Adcy5 (gene 64532), sequence (Q04400 whole entry, looked up): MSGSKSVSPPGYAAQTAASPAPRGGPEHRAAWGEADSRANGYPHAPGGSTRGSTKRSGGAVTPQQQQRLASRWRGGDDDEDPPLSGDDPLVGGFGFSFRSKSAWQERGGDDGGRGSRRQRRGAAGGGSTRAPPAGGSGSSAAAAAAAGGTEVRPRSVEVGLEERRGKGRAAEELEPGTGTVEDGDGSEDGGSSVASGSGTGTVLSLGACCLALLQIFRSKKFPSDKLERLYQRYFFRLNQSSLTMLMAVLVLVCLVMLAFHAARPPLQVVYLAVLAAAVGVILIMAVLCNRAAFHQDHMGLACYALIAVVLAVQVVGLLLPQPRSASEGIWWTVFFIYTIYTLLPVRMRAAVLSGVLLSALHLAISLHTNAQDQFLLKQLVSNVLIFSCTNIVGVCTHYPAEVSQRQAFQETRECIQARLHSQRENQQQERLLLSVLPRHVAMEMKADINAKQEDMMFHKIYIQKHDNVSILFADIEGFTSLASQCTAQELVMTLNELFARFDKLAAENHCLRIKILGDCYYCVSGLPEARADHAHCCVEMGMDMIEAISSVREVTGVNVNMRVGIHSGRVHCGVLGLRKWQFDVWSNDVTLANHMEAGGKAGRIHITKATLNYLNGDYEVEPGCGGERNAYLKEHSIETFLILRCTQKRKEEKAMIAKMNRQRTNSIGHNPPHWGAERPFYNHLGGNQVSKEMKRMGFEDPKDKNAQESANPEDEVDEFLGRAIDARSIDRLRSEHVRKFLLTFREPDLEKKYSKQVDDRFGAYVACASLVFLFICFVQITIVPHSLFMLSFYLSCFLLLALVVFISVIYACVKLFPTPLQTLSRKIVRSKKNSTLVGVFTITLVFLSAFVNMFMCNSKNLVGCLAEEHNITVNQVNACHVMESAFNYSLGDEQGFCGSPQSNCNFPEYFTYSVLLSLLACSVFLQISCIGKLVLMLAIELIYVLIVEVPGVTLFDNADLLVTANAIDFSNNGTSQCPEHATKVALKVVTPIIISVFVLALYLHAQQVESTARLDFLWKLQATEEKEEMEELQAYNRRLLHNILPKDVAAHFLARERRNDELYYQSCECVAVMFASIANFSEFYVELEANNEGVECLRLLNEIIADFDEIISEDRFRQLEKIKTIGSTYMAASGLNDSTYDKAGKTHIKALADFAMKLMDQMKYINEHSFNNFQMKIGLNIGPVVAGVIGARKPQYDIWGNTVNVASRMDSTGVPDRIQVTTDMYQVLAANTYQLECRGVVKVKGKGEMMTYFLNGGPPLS
rabbit Imidazoline 2 Central (I2C), CKB (gene 100009085), sequence (P00567 whole entry, looked up): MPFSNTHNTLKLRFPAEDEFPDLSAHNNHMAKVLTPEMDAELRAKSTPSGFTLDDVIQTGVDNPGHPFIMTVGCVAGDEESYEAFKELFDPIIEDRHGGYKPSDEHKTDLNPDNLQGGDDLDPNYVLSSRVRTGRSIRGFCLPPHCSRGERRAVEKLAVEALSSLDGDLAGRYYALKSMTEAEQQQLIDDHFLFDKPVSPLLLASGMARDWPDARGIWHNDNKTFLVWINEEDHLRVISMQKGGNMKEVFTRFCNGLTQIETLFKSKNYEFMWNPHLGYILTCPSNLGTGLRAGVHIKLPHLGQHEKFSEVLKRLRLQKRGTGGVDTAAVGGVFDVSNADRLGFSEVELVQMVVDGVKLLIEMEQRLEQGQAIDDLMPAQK
human Tyrosine Protein Kinase Receptor Tie-2 (Tie2), TEK (gene 7010), sequence (Q02763 whole entry, looked up): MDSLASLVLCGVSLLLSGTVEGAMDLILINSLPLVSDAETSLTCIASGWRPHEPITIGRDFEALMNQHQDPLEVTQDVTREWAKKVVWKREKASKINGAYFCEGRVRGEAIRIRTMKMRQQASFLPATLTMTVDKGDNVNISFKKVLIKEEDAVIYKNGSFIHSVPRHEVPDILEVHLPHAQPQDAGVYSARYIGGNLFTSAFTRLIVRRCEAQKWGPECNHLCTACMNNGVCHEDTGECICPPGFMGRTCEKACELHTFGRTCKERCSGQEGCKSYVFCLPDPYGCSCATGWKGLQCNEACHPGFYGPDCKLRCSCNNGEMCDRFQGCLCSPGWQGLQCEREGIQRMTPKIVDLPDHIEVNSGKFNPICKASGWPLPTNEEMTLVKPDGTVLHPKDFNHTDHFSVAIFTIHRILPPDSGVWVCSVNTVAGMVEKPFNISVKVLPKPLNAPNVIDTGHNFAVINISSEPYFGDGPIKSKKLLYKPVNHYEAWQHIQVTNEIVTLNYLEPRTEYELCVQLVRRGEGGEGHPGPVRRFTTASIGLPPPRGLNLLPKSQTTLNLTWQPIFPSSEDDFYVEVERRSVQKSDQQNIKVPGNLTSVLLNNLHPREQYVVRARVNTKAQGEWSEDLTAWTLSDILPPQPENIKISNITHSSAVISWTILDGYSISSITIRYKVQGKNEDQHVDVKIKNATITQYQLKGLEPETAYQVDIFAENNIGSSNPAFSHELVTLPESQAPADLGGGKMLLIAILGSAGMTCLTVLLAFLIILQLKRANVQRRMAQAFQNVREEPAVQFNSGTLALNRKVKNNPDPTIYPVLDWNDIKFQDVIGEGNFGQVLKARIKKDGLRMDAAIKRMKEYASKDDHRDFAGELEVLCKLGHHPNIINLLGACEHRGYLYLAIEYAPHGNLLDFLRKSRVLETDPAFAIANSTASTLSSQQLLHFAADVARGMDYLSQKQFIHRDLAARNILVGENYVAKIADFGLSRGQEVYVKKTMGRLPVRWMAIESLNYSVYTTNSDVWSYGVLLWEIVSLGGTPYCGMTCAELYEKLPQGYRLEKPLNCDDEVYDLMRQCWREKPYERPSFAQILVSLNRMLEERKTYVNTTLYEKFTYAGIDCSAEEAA
rat Catechol-O-Methyl Transferase (COMT), Comt (gene 24267), sequence (P22734 whole entry, looked up): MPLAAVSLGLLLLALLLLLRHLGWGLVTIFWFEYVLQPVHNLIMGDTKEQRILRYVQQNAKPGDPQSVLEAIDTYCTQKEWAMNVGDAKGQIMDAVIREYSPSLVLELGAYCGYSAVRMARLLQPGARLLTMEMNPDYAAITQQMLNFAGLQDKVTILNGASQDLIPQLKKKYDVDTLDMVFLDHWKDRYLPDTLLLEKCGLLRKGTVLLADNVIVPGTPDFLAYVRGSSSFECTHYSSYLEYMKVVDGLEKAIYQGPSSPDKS

With `CNC(=S)S`, the result in experiment [1], in [2] and in experiment [3] was inactive.

Take `CS/C(C)=N/OC(=O)N(C)SN(C)C(=O)O/N=C(\C)SC`: the results for the AC50 in experiment [3] and in experiment [4] were 6.77 µM (active) and 2 µM (active), respectively.

With `CC(Oc1ccc(Cl)cc1Cl)C(=O)O` (configuration not stated), the compound was classed as inactive in experiment [5].

For `Cc1ccc(-c2c(Cl)nc(C#N)n2S(=O)(=O)N(C)C)cc1`, the result in experiment [1] was inactive.

Consider `CNC(=O)ON=CC(C)(C)SC`, for which, in experiment [4], the AC50 was 6.41 µM (active).

Regarding `CCCCNC(=O)n1c(NC(=O)OC)nc2ccccc21`, the AC50 in experiment [2] was 14.2 µM (active). In addition, the call in experiment [3] was inactive.

In the case of `CO/C=C(/C(=O)OC)c1ccccc1Oc1cc(Oc2ccccc2C#N)ncn1`, the compound was classed as inactive in experiment [5] and in experiment [6].

On to `O=C(Nc1ccccc1)Nc1ccnc(Cl)c1`, for which the compound was called inactive in [2].

For the compound `C=CC1(C)OC(=O)N(c2cc(Cl)cc(Cl)c2)C1=O` (configuration not stated), the AC50 in experiment [7] is 5.97 µM (active).

Turning to `CON(C)C(=O)Nc1ccc(Cl)c(Cl)c1`, in [7], the compound was classed as inactive.

As to `CN(C)C(=S)SSC(=S)N(C)C`, the AC50 in experiment [3] is 6.85 µM (active).

Regarding `CCCCOC(=O)c1ccccc1C(=O)OCCCC`, in experiment [1], the compound was called inactive.

For the compound `CCNc1nc(Cl)nc(NC(C)C)n1`, the call in [8] was inactive. In experiment [7], the AC50 is 7.07 µM (active) and 12.4 µM (active).

On to `COC(=O)C=C(C)OP(=O)(OC)OC`, for which the AC50 in experiment [4] is 1.52 µM (active).

As to `C=CCC1=C(C)C(OC(=O)C2C(C=C(C)C)C2(C)C)CC1=O` (configuration not stated), in experiment [6], the compound was classed as inactive.

Regarding `CCCCNC(=O)OCC#CI`, the AC50 in experiment [3] was 18.1 µM (active) and 19.4 µM (active).

With `COC(=O)N(OC)c1ccccc1COc1ccn(-c2ccc(Cl)cc2)n1`, the outcome in experiment [9] was inactive.

`N#Cc1cc(Br)c(O)c(Br)c1`: the result in experiment [5] and in experiment [8] was inactive. In addition, the AC50 in experiment [9] was 0.677 µM (active).

With `CCOC(=O)CC(SP(=S)(OC)OC)C(=O)OCC` (configuration not stated), the outcome in experiment [9] was inactive.

With `CCCN(CCC)c1c([N+](=O)[O-])cc(S(N)(=O)=O)cc1[N+](=O)[O-]`, the compound was called inactive in [5], in experiment [1], in experiment [10], in experiment [7] and in experiment [3].

Regarding `COP(=S)(OC)Oc1nc(Cl)c(Cl)cc1Cl`, the compound was called inactive in [4] and in [9].

With `COc1cnc(OC)n2nc(NS(=O)(=O)c3c(OCC(F)F)cccc3C(F)(F)F)nc12`, in experiment [10], the outcome was inactive.

In the case of `COC(=O)C(C)Oc1ccc(Oc2ccc(Cl)cc2Cl)cc1` (configuration not stated), in experiment [1], the outcome was inactive.

For `CC(C)Oc1cc(-n2nc(C(C)(C)C)oc2=O)c(Cl)cc1Cl`, the compound was classed as inactive in [3].
